# Assay outcomes from PubChem.
# In the library only some 8% were active in any assay of this set; here they are far more common.
# SW480 rerep: induces DNA re-replication in SW480 colon adenocarcinoma cells; SW480 DNA re-replication, Hoechst DNA content imaging, 48 h; Potency, µM (titrated, usually from 46.1 µM), usual class: activators; actives 1.8% (n = 340,000); also: nearly all actives have a fitted effect of over 55% in size
#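 Image-based read-out: total Hoechst fluorescence of nuclei (405 nm excitation, 500-530 nm emission), with hits raising the fraction of high-intensity nuclei. SW480 colon cells incubated 48 hr with compounds at 37 C.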
# MCF10A rerep: inducers of DNA re-replication in MCF 10A breast cells. MCF 10A DNA re-replication, Hoechst nuclear intensity, 48 h. actives 2.9% (n = 350,000). Potency, µM (highest dose often 46.1 µM), hits mostly activators. AID 624296; also: nearly all actives have a fitted effect of over 50% in size
# HT1080 IDH1KD tx: toxicity to HT-1080 IDH1 knockdown cells (counter line); HT-1080 IDH1 knockdown viability, ATP luminescence, 48 h; Potency, µM (series often up to 46.1 µM), hits mostly cytotoxic; actives 2% (n = 360,000); AID 686971
#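 Assay cells: HT-1080 with IDH1 knockdown, 750 per well, RPMI/5% FBS. Exposure: 48 h at 37 °C following 2 h pre-incubation. Read: CellTiter-Glo luminescence; fitted concentration-response, curve class assigned.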
# KB-3-1 tox: kills parental KB-3-1 adenocarcinoma cells | KB-3-1 viability, CellTiter-Glo ATP luminescence, 72 h | Potency, µM (titrated, usually from 46.1 µM), usual class: cytotoxic | actives 1.4% (n = 400,000) | AID 1347075; also: nearly all actives have a fitted effect of over 60% in size
#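 KB-3-1 parental drug-naive adenocarcinoma cells in DMEM/10% FBS, incubated 72 h at 37 C with pin-transferred compounds across a concentration series. Viability by CellTiter-Glo luminescence; concentration-response curves fitted after normalization.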
# KB-V1 MDR tox: KB-V1 MDR subline cytotoxicity. KB-V1 MDR cells viability, CellTiter-Glo, 72 h. Potency, µM (highest dose often 46.1 µM), most hits filed as cytotoxic. actives 3.4% (n = 400,000). AID 1347076; also: nearly all actives have a fitted effect of over 60% in size
#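 Drug-selected KB-V1 cells, grown in DMEM lacking phenol red with 10% FBS, receive compound titrations; after three days at 37 degrees C, surviving cell ATP is quantified by CellTiter-Glo luminescence and responses normalized and curve-fitted.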
# HT1080NT lethal: kills 2HG-producing HT-1080-NT fibrosarcoma cells; HT-1080-NT fibrosarcoma viability, CellTiter-Glo ATP luminescence, 48 h; actives 1.6% (n = 360,000); Potency, µM (top dose mostly 46.1 µM), actives largely listed as cytotoxic;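 also: NT is the 2HG producing partner of a matched IDH1 knockdown line; nearly all actives have a fitted effect of over 55% in size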
#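 Luminescent CellTiter-Glo readout after 48 hours of compound exposure at 37 degrees C defined viability of HT-1080-NT cells. Activity was normalized to DMSO wells and cell-free media wells; concentration-response curves were fitted and assigned curve classes.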
# Hits are given with their value; . = inactive; ? = inconclusive; / = no result shown; ! = not active in a repeat; [ ] = remark or other dose. Calls follow the shape of the dose curve; as a rule, active = well fitted curve in the direction sought with a large enough effect; inconclusive = small, poorly fitted or top-dose-only effect, or another doubt; inactive = no such curve, though single readings can be large; an effect the other way counts as inactive or inconclusive.
SMILES,SW480 rerep,MCF10A rerep,HT1080 IDH1KD tx,KB-3-1 tox,KB-V1 MDR tox,HT1080NT lethal
Cc1ccc(N2C(=O)NC(=O)C3(Cc4ccccc4N4CCCC43)C2=O)cc1 (stereo unspecified),.,.,.,.,.,.
CC(=NCCc1c[nH]c2ccccc12)c1c(O)n(Cc2ccccc2)c(=O)[nH]c1=O,15µM,?,?,.,12µM,.
C[C@H](NC(C)(C)C)C(=O)c1cccc(Cl)c1,.,.,/,/,/,/
C=CC[C@]1(O)CCC2C3CCC4=CCCCC4C3CCC21C (stereo partly specified),.,19µM,/,/,/,/
O=C(CCn1c(=O)oc2ccccc21)N1CCN(C(c2ccccc2)c2ccccc2)CC1,.,?,.,.,?,.
C=C1C(=O)O[C@@H]2C[C@@H](C)[C@@H]3C=CC(=O)[C@@]3(C)[C@@H](O)[C@H]12,?,0.92µM,0.58µM,?,.,1.5µM
Cc1cc(C(C#N)c2ccc(Cl)cc2)c(Cl)cc1NC(=O)c1cc(I)cc(I)c1O (stereo unspecified),?,?,?,.,.,?
NC(=S)c1cn(C2OC(CO)C(O)C2O)c2ncnc(N)c12 (stereo unspecified),.,?,1.3µM,?,.,?
CNC(C)C(O)c1ccc(O)cc1 (stereo unspecified),.,.,/,/,/,/
Cc1ccc(-c2csc3ncnc(OCC(=O)NC(=O)NCc4ccco4)c23)cc1,.,.,?,.,.,?
CC1OC(OC2CCC3(C)C(CCC4C3CC(O)C3(C)C(C5=CC(=O)OC5)CCC43O)C2)CC(O)C1OC1CC(O)C(OC2CC(O)C(OC3OC(CO)C(O)C(O)C3O)C(C)O2)C(C)O1 (stereo unspecified),?,.,/,/,/,/
CCCCCCC(=O)N/N=C/c1c(O)n(C2CC2)c(=S)[nH]c1=O,.,.,.,.,.,.
CCOC(=O)c1c(C)n(Cc2ccccc2)c2ccc(OCC(O)CNC(C)(C)C)cc12 (stereo unspecified),?,?,16µM,.,.,?
OC1CCC(Nc2ccn3nc(-c4cccc(OCc5ccccc5)c4)cc3n2)CC1 (stereo unspecified),/,/,?,.,.,?
O=C(c1cccc2ccccc12)C1CCCN(Cc2ccon2)C1 (stereo unspecified),?,.,.,.,.,.
CC/C(=C(\c1ccc(O)cc1)c1ccc(OCCN(C)C)cc1)c1ccccc1,?,?,18µM,.,?,16µM
c1ccc2c(CN3CCCCCCC3)c[nH]c2c1,?,.,?,21µM,15µM,.
CCC(=O)Nc1ccc(Cl)c(Cl)c1,.,.,.,.,.,.
Cc1nn(-c2ccccc2)c(Cl)c1/C=N\NC(=O)c1cnccn1,.,?,.,.,.,.
NC(=O)c1ncn([C@@H]2O[C@H](CO)[C@@H](O)[C@H]2O)n1,?,.,/,.,.,/
CCC(=NCCc1c[nH]c2ccccc12)c1c(O)n(-c2ccc(C)cc2)c(=O)[nH]c1=O,?,?,.,.,21µM,.
c1ccc(CCN2CCCC2)cc1,/,/,/,.,.,/
COC(=O)[C@@H]1N=C(c2ccc(OC)cc2)O[C@]12C(=O)N(Cc1ccc(OC)cc1)c1ccccc12,/,/,?,?,23µM,.
COC(=O)C1=C(c2ccc(F)cc2OCc2ccccc2)C[C@@H]2CC[C@H]1N2C(=O)NCc1cccc(C(F)(F)F)c1,.,3.26µM,.,?,?,.
O=C(CN1CCOCC1)c1cccc2ccccc12,.,.,.,.,.,.
SMILES,SW480 rerep,MCF10A rerep,HT1080 IDH1KD tx,KB-3-1 tox,KB-V1 MDR tox,HT1080NT lethal
Cc1c(C=O)c2ccccc2n1Cc1ccc([N+](=O)[O-])cc1,.,.,.,.,10µM,.
O=C1NC(=O)C(=Cc2ccccc2OCCOc2ccc([N+](=O)[O-])cc2)C(=O)N1,?,18µM,18µM,.,.,?
Cc1cc(NS(=O)(=O)c2ccc(N)cc2)no1,.,?,/,.,.,/
C=CC[C@@H](CC(=O)N(CCO)Cc1ccccc1)C(=O)NC[C@@H](OC(=O)[C@@H](CC=C)CC(=O)OC(C)(C)C)c1ccccc1,.,.,.,.,.,.
NC(Cc1ccc(Oc2cc(I)c(O)c(I)c2)c(I)c1)C(=O)O (stereo unspecified),.,.,/,/,/,/
Nc1c(C(=O)NCc2ccco2)c2nc3ccccc3nc2n1Cc1ccc(F)cc1,?,3.7µM,?,.,.,16µM
CCC(=NCc1ccc2c(c1)OCO2)c1c(O)n(C)c(=O)n(C)c1=O,.,.,.,15µM,.,.
O=c1c2ccccc2nc(-c2ccoc2)n1-c1ccccc1Cl,.,.,?,?,16µM,.
CC(=O)[C@H]1CC[C@H]2[C@@H]3CCC4=CC(=O)CC[C@]4(C)[C@H]3CC[C@]12C,.,.,?,13µM!,5.8µM!,?
CCc1nc2ccc(C(=O)N3CCN(C(=O)c4ccco4)CC3)cn2c1N(C)Cc1ccc(OC)cc1,/,/,.,.,.,?
CC1CC[C@@]2(NC1)OC1CC3C4CC[C@@H]5CC(O)CC[C@@]5(C)C4CC[C@]3(C)C1C2C (stereo partly specified),.,.,/,/,/,/
C=C(C)COc1ccc(-c2n[nH]c(C)c2-c2ccc(Br)cc2)c(O)c1,.,.,10µM,?,?,10µM
NP(=O)(Oc1ccccc1Cl)Oc1ccccc1Cl,.,0.65µM,.,.,?,.
CC(O)(CS(=O)(=O)c1ccccc1)C(=O)Nc1ccc(C(F)(F)F)cc1 (stereo unspecified),.,.,.,.,15µM,?
CN(C)C1C(=O)C(C(N)=O)C(=O)C2(O)C(=O)C3C(=O)c4c(O)cccc4C(C)(O)C3C(O)C12 (stereo unspecified),.,.,/,/,/,/
COCC(C)OC(=O)c1c(N)n(Cc2ccco2)c2nc3ccccc3nc12 (stereo unspecified),.,.,.,.,.,.
CCOC(=O)c1c(N)n(Cc2ccco2)c2nc3ccccc3nc12,.,.[0.0737 µM],.,.,.,.
CCC(=C(c1ccc(O)cc1)c1ccc(OCCN(C)C)cc1)c1ccccc1,/,/,.,.,.,.
O=C(CC1CCCCC1)c1c(O)c2ccccc2oc1=O,.,?,?,5.8µM,.,7.9µM
CN(C)c1ncc(C2=C(Cl)C(=O)C(N3CCCC3)=C(Cl)C2=O)s1,9.2µM,?,8.9µM,.,.,?
